# Results: article PMC5700166
# How the values were obtained:
# Test in all cases: protein-binding microarray (PBM); PBM: ~300 nM protein, 6 mM HEPES pH 7.8, 80 mM KCl, 0.5 mM EDTA, 0.5 mM EGTA, 6% glycerol, 35 ng/ul poly-dIdC, 1% milk, 1 h, room temperature; Ap Aiptasia and Nv Nematostella (sea anemones) / Co Capsaspora / Aq Amphimedon (sponge) / Dm Drosophila / Hu human; RHD is the Rel homology domain; high values mean tight binding
# Details in all cases: dsDNA, one strand shown
# GST-Ap-NF-kB RHD = biological target: T1, GST-Ap-NF-kB RHD (Exaiptasia pallida (Aiptasia), UniProt A0A913YAJ5 2-422)
# T1 sequence: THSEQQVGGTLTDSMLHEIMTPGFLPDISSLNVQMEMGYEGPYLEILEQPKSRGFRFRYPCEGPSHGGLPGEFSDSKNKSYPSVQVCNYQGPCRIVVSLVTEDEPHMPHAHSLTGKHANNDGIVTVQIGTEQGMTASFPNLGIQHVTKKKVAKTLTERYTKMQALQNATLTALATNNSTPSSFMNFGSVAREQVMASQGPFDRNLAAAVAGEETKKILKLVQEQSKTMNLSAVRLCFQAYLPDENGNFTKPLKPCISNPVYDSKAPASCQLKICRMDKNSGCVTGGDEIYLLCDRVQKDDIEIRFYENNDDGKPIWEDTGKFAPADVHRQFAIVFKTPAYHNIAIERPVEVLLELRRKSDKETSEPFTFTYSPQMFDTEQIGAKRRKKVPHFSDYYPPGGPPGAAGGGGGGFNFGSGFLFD
# [1] = biological target: T2, GST-Nv-NF-kB (Cys allele) (Nematostella vectensis, UniProt E5G601 2-411)
# T2 sequence: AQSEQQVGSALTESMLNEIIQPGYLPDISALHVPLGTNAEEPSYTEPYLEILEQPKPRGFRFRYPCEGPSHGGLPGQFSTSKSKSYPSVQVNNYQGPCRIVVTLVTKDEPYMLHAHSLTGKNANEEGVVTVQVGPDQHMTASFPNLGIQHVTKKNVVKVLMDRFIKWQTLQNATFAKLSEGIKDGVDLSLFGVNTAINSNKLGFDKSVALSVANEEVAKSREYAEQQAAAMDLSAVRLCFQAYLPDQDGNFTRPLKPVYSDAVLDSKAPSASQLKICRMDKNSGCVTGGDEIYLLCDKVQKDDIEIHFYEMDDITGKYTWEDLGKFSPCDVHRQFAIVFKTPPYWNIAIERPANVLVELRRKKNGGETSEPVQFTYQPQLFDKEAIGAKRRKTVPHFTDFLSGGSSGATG
# GST-Co-NF-kB = biological target: T3, GST-Co-NF-kB (Capsaspora owczarzaki, UniProt F1ARL5 200-546)
# T3 sequence: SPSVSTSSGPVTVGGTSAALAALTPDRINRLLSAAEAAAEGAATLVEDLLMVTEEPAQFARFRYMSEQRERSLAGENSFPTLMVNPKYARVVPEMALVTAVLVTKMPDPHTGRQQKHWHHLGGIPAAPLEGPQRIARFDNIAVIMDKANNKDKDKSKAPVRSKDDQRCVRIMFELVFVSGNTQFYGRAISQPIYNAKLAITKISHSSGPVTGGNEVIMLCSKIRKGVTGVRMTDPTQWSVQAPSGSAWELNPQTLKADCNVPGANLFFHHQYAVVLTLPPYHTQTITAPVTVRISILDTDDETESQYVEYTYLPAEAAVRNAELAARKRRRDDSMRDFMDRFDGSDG
# GST-Dm-Relish = biological target: T4, GST-Dm-Relish (Drosophila melanogaster, UniProt Q94527 99-473)
# T4 sequence: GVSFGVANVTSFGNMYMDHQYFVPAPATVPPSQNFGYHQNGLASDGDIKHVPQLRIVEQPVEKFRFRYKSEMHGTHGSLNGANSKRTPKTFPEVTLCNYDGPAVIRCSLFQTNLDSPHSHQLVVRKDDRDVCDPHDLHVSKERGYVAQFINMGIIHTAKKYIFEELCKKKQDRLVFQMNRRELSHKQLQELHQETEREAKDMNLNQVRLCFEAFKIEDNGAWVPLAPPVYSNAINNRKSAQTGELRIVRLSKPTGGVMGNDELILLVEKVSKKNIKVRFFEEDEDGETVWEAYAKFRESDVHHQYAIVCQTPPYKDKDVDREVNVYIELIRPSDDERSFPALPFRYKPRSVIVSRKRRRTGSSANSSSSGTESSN
# GST-Aq-NF-kB = biological target: T5, GST-Aq-NF-kB (Amphimedon queenslandica, UniProt A9Y5G7 2-389)
# T5 sequence: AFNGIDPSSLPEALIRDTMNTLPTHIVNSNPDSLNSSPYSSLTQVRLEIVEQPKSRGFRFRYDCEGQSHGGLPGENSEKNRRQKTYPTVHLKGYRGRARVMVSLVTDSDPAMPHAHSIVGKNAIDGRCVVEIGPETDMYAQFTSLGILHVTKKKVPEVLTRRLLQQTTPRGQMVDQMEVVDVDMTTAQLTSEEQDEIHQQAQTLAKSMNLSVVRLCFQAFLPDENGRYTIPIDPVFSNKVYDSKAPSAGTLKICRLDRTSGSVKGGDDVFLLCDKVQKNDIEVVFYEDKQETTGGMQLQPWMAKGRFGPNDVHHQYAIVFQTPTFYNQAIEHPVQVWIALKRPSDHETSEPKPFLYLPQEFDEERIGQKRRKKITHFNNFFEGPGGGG
Sequence,binding signal (GST-Ap-NF-kB RHD),binding signal [1],binding signal (GST-Co-NF-kB),binding signal (GST-Dm-Relish),binding signal (GST-Aq-NF-kB)
CCGATTAACATCAGGCGATTCCCTGATGTTAATCGGGTCTTGATTCGCTTGACGCTGCTG,1.93 z-score,2.99 z-score,1.44 z-score,2.34 z-score,3.88 z-score
CCGATTAACATCAGGGGGGGACCTGATGTTAATCGGGTCTTGATTCGCTTGACGCTGCTG,7.43 z-score,4.15 z-score,5.99 z-score,4.96 z-score,5.51 z-score
CCGATTAACATCAGGGGGCGCACTGATGTTAATCGGGTCTTGATTCGCTTGACGCTGCTG,3.71 z-score,3.04 z-score,2.37 z-score,4.13 z-score,4.79 z-score
CCGATTAACATCACCGCCCCCCCTGATGTTAATCGGGTCTTGATTCGCTTGACGCTGCTG,3.91 z-score,4.65 z-score,3.8 z-score,4.88 z-score,4.3 z-score
CCGATTAACATCAGGGAGATACCTGATGTTAATCGGGTCTTGATTCGCTTGACGCTGCTG,4 z-score,4.81 z-score,1.64 z-score,4.25 z-score,7.69 z-score
CCGATTAACATCAAAATTCCCGGTGATGTTAATCGGGTCTTGATTCGCTTGACGCTGCTG,4.57 z-score,5.96 z-score,5.57 z-score,6.54 z-score,5.5 z-score
CCGATTAACATCAACCACCCCCCTGATGTTAATCGGGTCTTGATTCGCTTGACGCTGCTG,3.74 z-score,2.31 z-score,4.22 z-score,4.6 z-score,3.9 z-score
CCGATTAACATCAGGGGAGGTACTGATGTTAATCGGGTCTTGATTCGCTTGACGCTGCTG,4.21 z-score,3.43 z-score,3.96 z-score,6.44 z-score,4.35 z-score
CCGATTAACATCATGGGTGGGAATGATGTTAATCGGGTCTTGATTCGCTTGACGCTGCTG,1.4 z-score,1.79 z-score,2.62 z-score,1.66 z-score,2.5 z-score
CCGATTAACATCAGGGATAACCCTGATGTTAATCGGGTCTTGATTCGCTTGACGCTGCTG,3.63 z-score,3.77 z-score,1.82 z-score,4.42 z-score,6.12 z-score
CCGATTAACATCAGGATTGCCCCTGATGTTAATCGGGTCTTGATTCGCTTGACGCTGCTG,2.91 z-score,4.26 z-score,1.5 z-score,2.51 z-score,5.63 z-score
CCGATTAACATCAAATTCCCACTTGATGTTAATCGGGTCTTGATTCGCTTGACGCTGCTG,2.15 z-score,4.13 z-score,2.26 z-score,4.38 z-score,2.47 z-score
CCGATTAACATCAGGGATTACCATGATGTTAATCGGGTCTTGATTCGCTTGACGCTGCTG,3.4 z-score,1.46 z-score,1.11 z-score,6.01 z-score,3.67 z-score
CCGATTAACATCAGAATTCCCGCTGATGTTAATCGGGTCTTGATTCGCTTGACGCTGCTG,3.59 z-score,4.74 z-score,3.87 z-score,3.89 z-score,3.98 z-score
CCGATTAACATCAGGGAAAATGATGATGTTAATCGGGTCTTGATTCGCTTGACGCTGCTG,2.8 z-score,4.26 z-score,3.42 z-score,1.15 z-score,3.05 z-score
CCGATTAACATCAGGGGGTGATATGATGTTAATCGGGTCTTGATTCGCTTGACGCTGCTG,3.88 z-score,3.66 z-score,4.73 z-score,2.63 z-score,4.56 z-score
CCGATTAACATCAGGGAGATTTATGATGTTAATCGGGTCTTGATTCGCTTGACGCTGCTG,3.69 z-score,5.42 z-score,2.8 z-score,1.71 z-score,5.99 z-score
CCGATTAACATCATAAAATCCCATGATGTTAATCGGGTCTTGATTCGCTTGACGCTGCTG,2.43 z-score,2.92 z-score,1.47 z-score,6.55 z-score,3.1 z-score
CCGATTAACATCACCAAAACCCCTGATGTTAATCGGGTCTTGATTCGCTTGACGCTGCTG,4.76 z-score,3.55 z-score,1.32 z-score,6.02 z-score,3.55 z-score
CCGATTAACATCACCCAGGGAAATGATGTTAATCGGGTCTTGATTCGCTTGACGCTGCTG,1.54 z-score,2.66 z-score,2.73 z-score,1.46 z-score,2.69 z-score
CCGATTAACATCAGAAATCTCCCTGATGTTAATCGGGTCTTGATTCGCTTGACGCTGCTG,3.4 z-score,5.21 z-score,2.43 z-score,1.79 z-score,5.79 z-score
CCGATTAACATCATGGGAAAAAATGATGTTAATCGGGTCTTGATTCGCTTGACGCTGCTG,1.94 z-score,3.64 z-score,4.93 z-score,1.7 z-score,2.57 z-score
CCGATTAACATCAAACCCCCCCCTGATGTTAATCGGGTCTTGATTCGCTTGACGCTGCTG,7.29 z-score,5.16 z-score,4.79 z-score,6.75 z-score,5.35 z-score
CCGATTAACATCAGGGGAGCACCTGATGTTAATCGGGTCTTGATTCGCTTGACGCTGCTG,4.77 z-score,3.52 z-score,3.23 z-score,4.91 z-score,4.81 z-score
CCGATTAACATCAGACCTTCCCCTGATGTTAATCGGGTCTTGATTCGCTTGACGCTGCTG,4.8 z-score,4.93 z-score,4.12 z-score,4.54 z-score,5.13 z-score
CCGATTAACATCAGGGGGTATACTGATGTTAATCGGGTCTTGATTCGCTTGACGCTGCTG,5.81 z-score,3.11 z-score,4.82 z-score,6.38 z-score,4.14 z-score
CCGATTAACATCAAAAATCCCTATGATGTTAATCGGGTCTTGATTCGCTTGACGCTGCTG,5.18 z-score,5.21 z-score,1.39 z-score,6.49 z-score,5.85 z-score
CCGATTAACATCAGGGGTATACCTGATGTTAATCGGGTCTTGATTCGCTTGACGCTGCTG,4.25 z-score,2.43 z-score,3.98 z-score,4.15 z-score,4.94 z-score
